We go through 80 molecules from PubChem BioAssay AID602393 (Broad Institute, 2012).

Among all 350,000 compounds or so, about 7,000 (2%) were called active. Rule as the data show it: active = activation above about 40%; inconclusive = no clear call, values can overlap the other calls; inactive = below that. The sample as a whole holds a higher share of actives than the screen did.

This assay can be described thus: raisers of Bmi1 knock-in reporter signal – mouse ES cells, Bmi1 luciferase knock-in, single point, esBAF inhibitor project, primary screen (AID 602393).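 Also: 0% = median of the plate's neutral control wells and 100% = double that signal; a rise in the Bmi1 reporter signal indicates esBAF inhibition.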 Particulars: 24 h, at 12.5 µM, hits give high values, 100% = twice the neutral-well signal.
With `O=C(C[C@H]1CC[C@H]2[C@@H](COC[C@@H](O)CN2CCC(F)(F)F)O1)NCc1ccc2c(c1)OCO2`, the reporter increase was -0.0255% (inactive).
With `C=C(C)CSc1nnc(-c2ccc(C)cc2)n1N`, the reporter increase was 57.8% (active).
In the case of `COc1ccc(CNC(=O)C[C@H]2C[C@H]3c4cc(NS(C)(=O)=O)ccc4O[C@H]3[C@@H](CO)O2)cc1`, the reporter increase was -3.21% (inactive).
For `CCC(=O)Nc1ccc(C(=O)NNC(=O)c2ccc(Cl)cc2)cc1` the value was -4.4% (inactive); for `COc1ccccc1NC(=O)Nc1nc(CC(=O)Nc2ccccc2F)cs1`, 1.14% (inactive).
To `Cc1ccc(-c2noc(CC(c3ccccc3)c3ccccc3)n2)cc1` belongs 0.61% (inactive).
For `O=c1oc2cc(O)ccc2cc1-c1ccc(F)cc1` the value was 47.3% (active).
With `COc1cccc(C(=O)Nc2nnc(S(=O)(=O)N(C)c3ccccc3)s2)c1`, the reporter increase was 3.61% (inactive).
`Cn1c(SCC(=O)Nc2nccs2)nnc1-c1cccnc1`: the reporter increase is -5.27% (inactive).
To `Cc1ccc(C)c(NC2=NCC(=O)N2c2ccc3c(c2)OCCO3)c1` belongs 47.5% (active).
To `Cc1c(NC(=O)c2c([N+](=O)[O-])cnn2C)c(=O)n(-c2ccccc2)n1C` belongs -3.74% (inactive); to `CCCn1c(C)cc(/C=C(\C#N)C(=O)OCC(=O)Nc2cc(OC)c(OC)c(OC)c2)c1C`, 61.6% (active); to `COc1ccc(S(=O)(=O)N(C)C[C@@H]2Oc3ncc(C#Cc4ccc(F)cc4)cc3C(=O)N([C@H](C)CO)C[C@@H]2C)cc1`, 3.53% (inactive).
To `O=C(C[C@@H]1CC[C@H]2[C@@H](COC[C@H](O)CN2S(=O)(=O)c2ccc(F)cc2)O1)N[C@H]1CCN(Cc2ccccc2)C1` belongs 5.45% (inactive); to `O=S(=O)(N[C@H]1CC[C@@H](CCNS(=O)(=O)c2ccccc2Cl)O[C@@H]1CO)c1ccccc1`, 2.98% (inactive); to `COc1ccc(NC(=O)N(C)C[C@@H]2Oc3ncc(-c4ccc(C#N)cc4)cc3C(=O)N([C@@H](C)CO)C[C@H]2C)cc1`, -0.692% (inactive).
Regarding `COc1ccc(NC(=O)N(C)C[C@@H]2OCCCC[C@H](C)Oc3ccc(NS(=O)(=O)c4c(C)noc4C)cc3C(=O)N([C@@H](C)CO)C[C@@H]2C)cc1`, the reporter increase was 10.5% (inactive).
For `CCNC(=O)[C@H]1[C@H](CO)[C@H]2Cn3c(ccc(/C=C/c4ccccc4)c3=O)[C@@H]1N2C(=O)C1CCC1` the value was 0.423% (inactive).
To `CO[C@@H]1CN(C)C(=O)c2cc(NS(=O)(=O)c3cccc(Cl)c3)ccc2OC[C@@H](C)NC[C@@H]1C` belongs 3.71% (inactive); to `COc1ccc(-c2ccc3c(c2)[C@@H]2[C@@H](CCN2S(=O)(=O)c2ccccc2F)[C@H](CO)N3)cc1`, -0.198% (inactive); to `COc1ccc(-c2nnc(SC(=O)N3c4ccccc4Sc4ccccc43)o2)cc1`, 2.78% (inactive).
To `Cc1noc(C)c1S(=O)(=O)N(C)C[C@@H]1OCCCC[C@@H](C)Oc2ccc(NC(=O)c3ccccc3)cc2C(=O)N([C@@H](C)CO)C[C@@H]1C` belongs 4.85% (inactive); to `CCn1c(SCC(=O)c2ccc(Cl)s2)nnc1-c1cccs1`, 46% (active).
Turning to `CCn1c(Cc2ccccc2)nnc1SCc1nc2ccccc2c(=O)[nH]1`, the reporter increase was -5.17% (inactive).
To `CCCNC(=O)N1C[C@H]2[C@@H](c3ccccc31)[C@@H](CO)N2C(=O)NCCC` belongs -2.97% (inactive); to `O=C(Nc1ccc2ccccc2c1[N+](=O)[O-])c1ccccc1`, 114% (active).
For `O=C(COC(=O)c1ccc(O)cc1O)c1ccc2c(c1)OCCO2` the value was 90.2% (active); for `C[C@@H]1CN([C@H](C)CO)C(=O)c2cc(-c3cccc(F)c3)cnc2O[C@@H]1CN(C)C`, -2.09% (inactive); for `CO[C@@H]1CN(C)C(=O)c2cc(NC(=O)C3CCOCC3)ccc2OC[C@H](C)N(C)C[C@H]1C`, -1.27% (inactive).
For `CO[C@H]1CC[C@@H]2CCOc3c(C#N)cccc3C(=O)N(C)C[C@@H](OC)[C@H](C)C(=O)N(C)C[C@H]1O2` the value was 3.07% (inactive); for `CCCNC(=O)N1C[C@@H](O)COC[C@H]2O[C@H](CC(=O)N3CCC(Cc4ccccc4)CC3)CC[C@@H]21`, 8.61% (inactive); for `COc1ccc(C2=NN(C(C)=O)C(c3ccccc3)C2)cc1` (stereo not given), 53.9% (active).
Take `CNC(=O)C[C@H]1CC[C@H]2[C@@H](COc3ccc(NC(=O)c4cccc(OC)c4)cc3C(=O)N2C)O1`: the reporter increase is 4.25% (inactive).
To `O=C(CN1CCSCC1)N/N=C/c1ccc(F)cc1` belongs 5% (inactive); to `Cc1ccc(-c2nc3ccc(Cl)cn3c2Cc2ccccc2)cc1`, 44.1% (active); to `O=C(Nc1cccc(Cl)c1Cl)c1ccccc1NC(=O)C1CC=CCC1C(=O)O` (stereo not given), 5.49% (inactive).
To `C[C@@H]1CCCCO[C@@H](CN(C)Cc2ccncc2)[C@H](C)CN([C@H](C)CO)C(=O)c2cc(N(C)C)ccc2O1` belongs -12.3% (inactive); to `CN(c1ccc(C(=O)NCCC2=CCCCC2)cc1)S(C)(=O)=O`, -6.11% (inactive); to `COc1ccc(Nc2cc(=O)oc3ccccc23)cc1`, 3.87% (inactive).
Take `O=C(Cc1ccncc1)N[C@H]1CC[C@H](CCn2cc(-c3ccccc3F)nn2)O[C@@H]1CO`: the reporter increase was 12.7% (inactive).
For `Cc1ccccc1OCC(=O)Nc1nnc(S(=O)(=O)N2CCCC2)s1` the value was 1.57% (inactive).
For `Cc1ccc(NC(=O)c2cc3ccccc3o2)cc1` the value was 52.9% (active); for `Cc1cc(C(=O)NCCc2ccc(Cl)cc2)n(-c2ccccc2)n1`, -4.28% (inactive); for `Cc1ccc2[nH]c(=O)c(COC(=O)c3ccccn3)cc2c1`, -2.11% (inactive).
For `CC(C)NC(=O)N(C)C[C@H]1Oc2ncc(C#CC3CC3)cc2C(=O)N([C@H](C)CO)C[C@@H]1C` the value was -3.17% (inactive); for `CCCC#Cc1ccc([C@H]2[C@@H](CO)N3CCCCN(S(=O)(=O)Cc4ccccc4)C[C@H]23)cc1`, -7.51% (inactive); for `CCN(CC)S(=O)(=O)c1ccc2nc(CSc3nnnn3-c3ccc(O)cc3)[nH]c2c1`, 1.1% (inactive).
Consider `CCOC(=O)c1c(C)[nH]c(C(=O)OCC(=O)N2CCCC2=O)c1C`, for which the reporter increase was 47% (active).
For `C/C=C/c1cnc2c(c1)C(=O)N([C@H](C)CO)C[C@H](C)[C@@H](CN(C)C(=O)c1cccc(F)c1)O2` the value was 1.29% (inactive); for `C[C@@H]1CN([C@H](C)CO)C(=O)c2cc(Br)cnc2O[C@@H]1CN(C)C(=O)C1CC1`, -3.93% (inactive).
`C[C@@H]1CN([C@@H](C)CO)C(=O)Cc2cc(NC(=O)Nc3cccc4ccccc34)ccc2O[C@H]1CN(C)S(=O)(=O)c1ccc(Cl)cc1`: the reporter increase is -0.13% (inactive).
For `CCCNC(=O)N(C)C[C@H]1Oc2cc(C3=CCCCC3)ccc2S(=O)(=O)N([C@H](C)CO)C[C@H]1C` the value was -6.45% (inactive); for `CCCNC(=O)N1[C@H](C#N)[C@@H](c2ccccc2)[C@H]1CO`, -3.13% (inactive).
For `CCS(=O)(=O)N1[C@H](C#N)[C@H](c2ccc(-c3cccc(F)c3)cc2)[C@@H]1CO` the value was 2.95% (inactive); for `O=C(C[C@H]1CC[C@@H](NC(=O)c2ccncc2)[C@@H](CO)O1)Nc1ccccc1`, -0.301% (inactive).
To `C[C@@H]1CCCCO[C@@H](CN(C)S(=O)(=O)c2ccccc2)[C@H](C)CN([C@H](C)CO)C(=O)c2cc(NC(=O)CCC(F)(F)F)ccc2O1` belongs 3.27% (inactive).
Consider `COc1ccccc1Nc1ncnc2c1oc1ccccc12`, for which the reporter increase was 75.2% (active).
To `C[C@@H]1CN([C@@H](C)CO)C(=O)Cc2cc(NC(=O)Nc3ccc(F)cc3)ccc2O[C@@H]1CN(C)C(=O)NC1CCCCC1` belongs 1.74% (inactive); to `O=C(CN1CCOCC1)NCC[C@@H]1CC[C@@H](NC(=O)Nc2ccccc2)[C@H](CO)O1`, -0.967% (inactive).
As for `CCCNC(=O)N1[C@H](CO)[C@H]2c3ccccc3N(C(=O)Nc3cccc(Cl)c3)C[C@H]21`, the reporter increase was -0.3% (inactive).
For `Cc1nc2cc(NCc3cccs3)ccc2n1C` the value was 35% (inactive); for `O=C(CNC(=O)c1ccco1)NNC(=O)c1ccc(Br)cc1`, -0.872% (inactive).
To `CN(C)C(=O)C[C@H]1CC[C@@H](NC(=O)Nc2cccc(F)c2)[C@H](CO)O1` belongs -0.909% (inactive); to `N/C(=N\OC(=O)/C=C/c1ccccc1)c1ccc(Br)cc1`, 23.9% (active); to `OC(c1ccccc1)c1nc(-c2cnc3ccccc3c2)cs1` (stereo not given), 50.7% (active).
As for `CC(C)NC(=O)N(C)C[C@@H]1Oc2ncc(C#CC3CC3)cc2C(=O)N([C@@H](C)CO)C[C@H]1C`, the reporter increase was 5.43% (inactive).
To `CN(C)c1ccc(/C=C2\NC(=S)N(Cc3ccccc3)C2=O)cc1` belongs 42.2% (active); to `O=C(N[C@H]1CC[C@@H](CCNS(=O)(=O)c2cccc(Cl)c2)O[C@@H]1CO)c1ccncc1`, 0.826% (inactive); to `C[C@H](CO)N1C[C@H](C)[C@H](CN(C)Cc2ccc(C(F)(F)F)cc2)Oc2c(NC(=O)C3CCOCC3)cccc2C1=O`, -0.743% (inactive).
`COCC(=O)Nc1ccc2c(c1)C(=O)N(C)C[C@H](OC)[C@@H](C)CN(C(=O)c1cnccn1)[C@H](C)CO2`: the reporter increase is -3.88% (inactive).
For `N#CCSc1nc(-c2ccccc2)nc2ccc(F)cc12` the value was -3.61% (inactive); for `CCCC(=O)Nc1ccc2c(c1)OC[C@H](C)N(S(=O)(=O)c1cn(C)cn1)C[C@@H](C)[C@H](OC)CN(C)C2=O`, -1.9% (inactive).
Take `O=C(NC1CCCCC1)c1cc(C2CC2)on1`: the reporter increase is -10.1% (inactive).
To `Cc1csc(NC(=O)c2ccc(C)s2)n1` belongs 50.8% (active); to `CC1CCN(C(=O)c2ccc3c(=O)n4c(nc3c2)CCCCC4)CC1`, 10.6% (inactive).
For `COc1ccc(NC(=O)Nc2ccc3c(c2)C(=O)N([C@H](C)CO)C[C@H](C)[C@@H](CN(C)Cc2ccccc2)OCCCC[C@H](C)O3)cc1` the value was 3.05% (inactive); for `CO[C@H]1CN(C)C(=O)c2cc(NS(=O)(=O)CC(F)(F)F)ccc2OC[C@@H](C)N(Cc2nccs2)C[C@@H]1C`, -3.43% (inactive).
As for `C[C@H](O)C#Cc1cnc2c(c1)C(=O)N([C@H](C)CO)C[C@H](C)[C@H](CN(C)C(=O)c1ccc(F)cc1)O2`, the reporter increase is 0.158% (inactive).
On to `COc1ccc(-c2ccc3c(c2)O[C@H](CN(C)Cc2ccccc2C(=O)O)[C@H](C)CN([C@@H](C)CO)S3(=O)=O)cc1`, for which the reporter increase is 4.05% (inactive).
For `CC(OC(=O)CN1C(=O)COc2ccccc21)C(=O)NCc1ccc(F)cc1` (stereo not given) the value was -4.32% (inactive).
